According to the supplement of paper PMC6555819:

Legend:
Assay in all cases: PBM binding z-score (relative to random genomic background probes); higher = stronger binding; sequences stand for … in GC…GCGATTGACAGCGTAGAATGAAGG
[1] = test system: PPARg:RXRa DBDmut IVT, anti-RXR (DBD mutation: RXRa K156A/R161A, NR concentration 270 nM, RXRa partner concentration 90 nM)
In short: (§1)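 Regression normalization was applied to scanned fluorescence from custom Agilent 4×180K protein-binding microarrays. Before scanning, arrays were incubated 1 h with ligand-free nuclear receptor dimers, and binding was detected with antibodies against each partner (one per run). Binding z-scores use the random background probes as reference.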

[2] = test system: PPARg:RXRa IVT, anti-PPARg (NR concentration 270 nM, RXRa partner concentration 90 nM)
In short: as §1

[3] = test system: PPARg DBDmut:RXRa IVT, anti-PPARg (DBD mutation: PPARg1 K132A/R137A, NR concentration 270 nM, RXRa partner concentration 90 nM)
In short: as §1

[4] = test system: PPARg DBDmut IVT, anti-PPARg (DBD mutation: PPARg1 K132A/R137A, NR concentration 270 nM)
In short: as §1

[5] = test system: PPARg homodimer (NR concentration 180 nM)
In short: as §1

[6] = test system: PXR:RXRa (NR concentration 270 nM, RXRa partner concentration 90 nM)
In short: as §1

[7] = test system: PXR homodimer (NR concentration 270 nM)
In short: as §1

[8] = test system: RARa:RXR (NR concentration 270 nM, RXRa partner concentration 90 nM)
In short: as §1

[9] = test system: RARa homodimer (NR concentration 270 nM)
In short: as §1

[10] = test system: RARb:RXRa (NR concentration 270 nM, RXRa partner concentration 90 nM)
In short: as §1

| Sequence | PBM binding z-score [1] | PBM binding z-score [2] | PBM binding z-score [3] | PBM binding z-score [4] | PBM binding z-score [5] | PBM binding z-score [6] | PBM binding z-score [7] | PBM binding z-score [8] | PBM binding z-score [9] | PBM binding z-score [10] |
| --- | --- | --- | --- | --- | --- | --- | --- | --- | --- | --- |
| TCATATAGGTTAATGCTAGGTGAAAGTCCGATCT | 4.99 | 4.12 | 1.41 | 0.726 | 1.47 | 1.13 | 0.465 | 1.52 | 1.51 | 1.43 |
| GCTGCTAGGTCAACTGATGGTCAGCTCAAGCTCG | 4.88 | 3.98 | -0.00259 | -0.768 | 2.12 | 1.66 | -0.637 | 2.9 | -0.413 | 4.23 |
| TTGAGTAGGTTAGGGGCATTCAGAATGGCGTCGA | 3.21 | 2.8 | 0.225 | 0.781 | 1.61 | 0.703 | 1.3 | 0.894 | 1.42 | 1.42 |
| GCTAGCAGGCCATTTGCGTCACTCAATGACGGGC | 1.06 | -0.0589 | -0.895 | -0.638 | -1.08 | -0.562 | -0.856 | -0.774 | -1.25 | -0.167 |
| TCGAGTAGGTTAGTCGGGGCATTCCGCCAACATA | 2.34 | 2 | -0.206 | -0.88 | -0.0815 | 0.0285 | -0.57 | 0.175 | -0.691 | 0.585 |
| TGAATGAGTTTAAAGATCAGGGAACGTGGCGTCG | -0.728 | -0.0345 | 0.667 | -0.281 | 0.122 | 0.802 | 0.782 | 0.485 | 0.41 | 0.682 |
| TCGACTAGGTTAGTCGGGGCATTCAGCCAACATA | 2.49 | 2.12 | -0.552 | -0.496 | -0.609 | 0.117 | -0.422 | 0.0483 | -1.11 | 0.662 |
| GCTCGGAGGCCAAGGTCAGAGCTTTGTCCGTAGA | 0.637 | 0.382 | -1.23 | -1.94 | 1.18 | 1.64 | -0.446 | 1.82 | -1.6 | 3.45 |
| CCAGACAGGTGAGAAGGTACCTCAGCCTCGATTA | 0.836 | 0.42 | -0.603 | -0.799 | 0.408 | -0.434 | -0.569 | -0.0825 | -0.214 | 0.313 |
| TTAATGAGGTTAAAGATCAGGGAACGTGGCGTCG | 4.2 | 4.61 | 2.12 | 1.16 | 1.89 | 2.4 | 0.342 | 3.61 | 1.1 | 2.33 |
| TCTAGCAGGCAAGAGGGTCACTCAAGAGGTACGG | 0.584 | 0.0219 | -0.412 | -0.872 | 0.722 | 1.62 | -0.663 | 2.3 | -0.406 | 1.92 |
| TCATATAGGTAAAGGTGAAAGTTGAACGATATGA | 4 | 4.73 | 1.52 | 1.41 | 1.62 | 2.3 | 0.333 | 3.46 | 0.78 | 2.25 |
| ACTAGCAGGCCAAGGGTCACTCGAGATTAGTCCG | 1.3 | 3.54 | -0.0207 | -0.0831 | 2.15 | 3.15 | -0.376 | 3.97 | 0.545 | 3.48 |
| TCTATTAGTTGTTTAGGGCAACCGAAACAGCGGA | 1.98 | 1.19 | 1.27 | 0.951 | 0.794 | 0.621 | 0.33 | 0.698 | 1.2 | 1.13 |
| CCGAGTAGGTTATCGGGCATTCAGGCAACGGTGA | 2.93 | 2.72 | -1.04 | -1.21 | 0.257 | -0.121 | -0.43 | 0.241 | 0.0766 | 0.742 |
| TCTGCTAGGTCAGTTGGTTAGCTAACGAGCTGCC | 2.45 | 2.82 | -0.493 | -0.0218 | -0.654 | 0.251 | -0.819 | 0.432 | -1.34 | 3.29 |
| TCTTGTAGAACAATAGAGGTTAAGAAAGTGCGCT | 1.83 | 1.45 | 0.641 | 0.472 | -0.0635 | 3.16 | 0.538 | 1.69 | 0.27 | 0.777 |
| GCAGACAGGTGGAACGCAGGTAACTCAGGGTGGC | -0.523 | -0.717 | -1.02 | -1.2 | -0.728 | -0.719 | -0.596 | -0.428 | -1.35 | -0.55 |
| CCGAGTAGGTTATGGGGCCTTCAGGCAACGGTGA | 3.11 | 2.85 | -0.856 | -1.59 | 0.629 | -0.268 | -0.427 | 0.0801 | 0.0148 | 0.668 |
| CGTCCAAGGTCATAGGAGGTGAGTGAAGACAGAT | 2.78 | 4.36 | 0.426 | 0.754 | 2.6 | 4.84 | 1.4 | 4.65 | 0.644 | 5.24 |
| AGAATGAGGTTAAGATCAGGGCAACAGAATACAT | 2.97 | 3.28 | 1.36 | 0.923 | 1.05 | 2.34 | 0.694 | 2.78 | 0.44 | 2.45 |
| CGAACGAGGGCATGAGTTGATAACAAATGCCGAT | 2.8 | 1.8 | 0.105 | -0.206 | 0.149 | 0.497 | 0.164 | 0.612 | -0.168 | 1.83 |

| Sequence | PBM binding z-score [1] | PBM binding z-score [2] | PBM binding z-score [3] | PBM binding z-score [4] | PBM binding z-score [5] | PBM binding z-score [6] | PBM binding z-score [7] | PBM binding z-score [8] | PBM binding z-score [9] | PBM binding z-score [10] |
| --- | --- | --- | --- | --- | --- | --- | --- | --- | --- | --- |
| TCGAGTAGGTTACCAATGGGGCATTCAGCTTTCT | 3.39 | 2.58 | -0.0498 | -0.456 | -0.375 | 0.171 | -0.622 | 0.273 | -0.0206 | 0.992 |
| ATACCAATGTGATCGTGAGGTCGTTGATACTAAC | -0.174 | 0.568 | 0.648 | 1.38 | 0.242 | 2.06 | 1.23 | 1.39 | -0.115 | 0.569 |
| AGAACGAGGGCACACTGAGTTGATAGCAGAGTAG | 3.87 | 3.8 | 0.337 | 0.314 | 0.871 | 1.29 | 0.305 | 0.924 | 0.142 | 2.16 |
| TCAGACAGGGGAAGGTAACTCAGGTACGCAGTCG | 2.26 | 0.171 | 0.134 | -0.73 | 0.755 | 0.624 | 0.441 | 0.193 | 0.801 | 0.352 |
| TTCCCAAGGTGAGCTGAGGTCGTTGATCCAACTC | 0.471 | 1.12 | -1.17 | -1.13 | 0.0355 | 4.98 | 0.698 | 2 | -0.927 | 1.75 |
| GCTATTAGTTGAAAGGGCAACCTAATGATTCTCG | 0.686 | 0.831 | 0.904 | 0.354 | 0.978 | 0.94 | 0.54 | 1.56 | 0.795 | 2.02 |
| CAAACTAGGTCACCGGAAGGTTAAAGTCCGCATG | 8.22 | 9.06 | 2.44 | 1.44 | 3.7 | 3.98 | 0.858 | 5.18 | 0.971 | 4.78 |
| TGTCAAAGTCCAAAGGTAACGTAAGTATCCACAC | -0.118 | 1.79 | 0.417 | 1.16 | 0.272 | 0.511 | -0.0654 | 0.938 | 0.285 | 1.93 |
| ATCGAAAGGTCGAAGGTGAGAATACCCACCCGAA | 0.14 | 2.32 | 0.346 | 0.631 | 1.03 | 3.1 | 0.0633 | 4.65 | 0.941 | 3.83 |
| CGTCCATGGTCAAAGGTCAGTGAAGAGATGACGG | 0.409 | 3.55 | 0.423 | 0.425 | 6.15 | 4.15 | 0.407 | 5.38 | 0.504 | 4.41 |
| AAACCAAGGTGATCGTGAGGTCGTTGATACTAAC | 0.846 | 1.19 | 0.252 | 0.247 | 0.649 | 3.05 | 1.5 | 2.16 | -0.27 | 1.24 |
| CAAACTAGGTCAAAGTTCAAAGTCGAGCCAACCA | 8.26 | 8.92 | 2.7 | 3.37 | 3.22 | 6.38 | 5.12 | 7.88 | 1.43 | 5.27 |
| CCTACTGGGCCATGCAGAGGTCATTGATCATATG | 3.41 | 4.39 | 0.533 | 0.384 | 2.69 | 5 | 1.62 | 4.75 | 0.229 | 3.05 |
| ACTAGTTGGTCAGCAGAGGTCACACACAATTCGG | 1.92 | 3.43 | 1.09 | 0.493 | 3.51 | 5.73 | 1.6 | 5.96 | 2.56 | 4.17 |
| GCAGACAGGTGAAACGCAGGTAACTAAGGGTGGC | 0.562 | 0.741 | -0.406 | -0.735 | -0.84 | -0.388 | -0.493 | 0.156 | -0.657 | 0.531 |
| CCTGCTAGGTAAATGGTCAGCTAAAGCAGCTCGC | 1.07 | 0.489 | -1.23 | -1.53 | 0.311 | -0.268 | -0.537 | -0.118 | -0.6 | 0.261 |
| CCTACTGGGCCATTCTGAGGTCATTGATCATATG | 4.08 | 4.24 | 0.979 | -0.299 | 1.5 | 4.42 | 3.46 | 3.85 | -0.372 | 2.57 |
| TTATATAGGTAATACAGGTGAAAGTCGGCATCTA | 6.01 | 5.97 | 1.64 | 2.72 | 1.34 | 0.367 | 0.343 | 0.639 | 1.4 | 0.616 |
| CCTCGGAGGACAACAGGAGGTCAGAGCGGCCAGA | 0.0202 | 0.396 | -0.758 | -1.19 | 1.8 | 2.31 | 0.892 | 2.47 | 0.103 | 3 |
| AGAATGAGGTTATACGTAGATCAGGTAAGAAAGT | 4.3 | 2.28 | 1.26 | 0.947 | 0.811 | 1.23 | 0.571 | 2 | 0.262 | 1.52 |
| CGTCCAAAGTCATAGGAGGTCAGTGAAGACAGAT | 0.497 | 1.53 | 0.0341 | 0.213 | 1.59 | 3.35 | 1.12 | 2.86 | 1.34 | 2.7 |
| GCTTGTAGATCTAGGTTAAGAAAGACTAAGCTAA | 3.21 | 3.27 | 0.608 | 0.399 | -1.08 | -0.4 | -0.246 | 0.0619 | -0.0444 | 0.0938 |
